The source of these data is PubChem BioAssay AID2567 (National Center for Advancing Translational Sciences (NCATS), 2010).

Inconclusive results are not listed. A number with no mark means an inactive call. Activity calls are given as the source filed them. Calls follow the shape of the dose curve; as a rule, active = well fitted antagonist curve with a large enough effect in the main read-out, with a control signal flat; inconclusive = small, poorly fitted or top-dose-only effect; inactive = no such curve, though single readings can be large or run the other way.

The target in the experiment is Neuropeptide S receptor (Homo sapiens) (UniProt Q6W5P4). As to the kind of experiment: Confirmation Concentration-Response Assay for Antagonists of the Neuropeptide S Receptor: Calcium Signal Transduction, SAR for Probe. The settings on record: CHO-NPSR cells, NPS-induced calcium fluorescence, FDSS; series mostly up to 19.3 µM; activity change, negative = inhibition: at the top concentration. An excerpt: NIH Chemical Genomics Center [NCGC] NIH Molecular Libraries Probe Production centers Network [MLPCN] MLPCN Grant: X01-DA026210-01 Assay Submitter (PI): Heilig, Markus Alexander NCGC Assay Overview: Neuropeptide S receptor (NPSR), previously known as GPR154, is a recently de-orphanized G protein coupled receptor. Its endogenous ligand is the 20 amino acids peptide Neuropeptide S (NPS). […] NPS and its receptor are found in various tissues. Specifically they are highly expressed in brain areas that have been implicated in modulation of arousal, stress and anxiety. Central administration of NPS in mice produces an unusual profile of activity by inducing wakefulness and arousal, while at the same time suppressing anxiety. Therefore, NPSR may represent a novel drug target for the treatment of sleep and anxiety disorders. To identify NPSR antagonists, we developed a cell-based assay with transfected NPS receptor. NPS can stimulate the production of cAMP as well as release intracellular calcium in Chinese hamster ovary cells stably expressing NPS receptor. This change in intracellular calcium can be detected using a calcium indicator dye on a calcium imaging plate reader system (FDSS).
Sequence of Neuropeptide S receptor (Homo sapiens) (Q6W5P4 whole entry, looked up): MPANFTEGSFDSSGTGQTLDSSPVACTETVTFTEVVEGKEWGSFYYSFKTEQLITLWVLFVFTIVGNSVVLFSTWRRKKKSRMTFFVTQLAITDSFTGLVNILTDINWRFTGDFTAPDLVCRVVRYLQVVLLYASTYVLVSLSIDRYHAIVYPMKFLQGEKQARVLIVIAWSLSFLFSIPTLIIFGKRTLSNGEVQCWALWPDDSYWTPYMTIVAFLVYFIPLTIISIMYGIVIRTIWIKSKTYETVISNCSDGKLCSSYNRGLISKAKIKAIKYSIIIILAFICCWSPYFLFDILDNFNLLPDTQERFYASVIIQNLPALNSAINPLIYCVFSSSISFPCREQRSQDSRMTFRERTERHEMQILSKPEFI
NCGC Assay Protocol Summary: A Chinese hamster ovary (CHO) cell line stably expressing the NPS receptor (CHO-NPSR) was obtained from Dr. Heilig lab at NIAAA and maintained in F-12 Kaighn's media (Invitrogen, Carlsbad, CA, 21127) supplemented with 10 % FBS, 100 units/ml penicillin, 100 ug/ml streptomycin and 250 ug/ml geneticin at 37C, 5% CO2 in a humidified atmosphere. Before the assay, aliquots of cells were frozen and stored at -135C. The assay was performed on a FDSS-7000 kinetic plate reader in 1536-well format. For both agonist (1-220s) and antagonist (221-400s) phases, the maximums of kinetic fluorescence responses were converted separately into text files using the instrument's software data export utility. Data for agonist response were normalized to the controls for basal activity (DMSO only) and 100% activation (NPS). […] AC50 values were determined from concentration-response data modeled with the standard Hill equation. NPS 1536-well FDSS assay protocol: (1) Frozen CHO-NPSR cells were thaw, washed once with fresh media and resuspended in F-12 Kaighn's media supplemented with 10 % FBS, 100 units/ml penicillin and 100 ug/ml streptomycin. Cells were plated at 3 ul/well (1200 cells) to black, clear-bottom, tissue-culture treated 1536-well plates, and then cultured at 37C, 5 % CO2 for 16 to 30 hours. (2) Add 3 ul of calcium dye (from High Performance PBX Calcium Assay Kit, BD Biosciences). The calcium dye was prepared according to the manufactory's instruction. (3) Incubation at 37C, 5 % CO2 for 60 to 120 min. (4) Load plates to FDSS-7000. The following steps were performed on FDSS-7000. (5) Record fluorescent background (Ex 480 nm, Em 520-560 nm) for 10 s. (6) Add 23 nl/well of compound in DMSO solution. The final titration for each compound was between 0.6 nM and 46 uM. Record agonist response for 210 s. (7) Add 2 ul of stimulation reagent (1X HBSS buffer, 0.1% BSA, 60 nM NPS). Record antagonist response for 140 s. Keywords: MLSMR, MLPCN, NIH Roadmap, qHTS, NCGC, NPS, Neuropeptide S Antagonists
For the compound `COc1cccc(C2c3c(ncn(-c4ccccc4OC)c3=N)Oc3ccc4ccccc4c32)c1` (stereo not given), the Potency was 1.1 µM (active).
The same measure, in the same setting: the figure for `COc1cccc(C2c3c(ncn(-c4cccc(Br)c4)c3=N)Oc3ccc4ccccc4c32)c1` (stereo not given) is 4.38 µM (active); for `COc1ccc(C2c3ccc4ccccc4c3Oc3ncn(CCN4CCOCC4)c(=N)c32)cc1OC` (stereo not given) it is 8.74 µM (active).
As to `COc1ccc(C2c3c(N)nc(Cc4ccccc4)nc3Oc3ccc4ccccc4c32)cc1OC` (stereo not given), the “activity change, negative = inhibition” value is -11.7% [at 50.9 µM].
As to `COc1ccc(C2c3ccccc3Oc3ncn(CCN4CCOCC4)c(=N)c32)cc1OC` (stereo not given), the Potency was 0.694 µM (active).
On to `COc1cccc(C2c3c(ncn(-c4cccc(C#N)c4)c3=N)Oc3ccc4ccccc4c32)c1` (stereo not given), for which the Potency is 4.38 µM (active).
Regarding `COc1cccc(C2c3c(ncn(-c4ccc(-c5ccccc5)cc4)c3=N)Oc3ccc4ccccc4c32)c1` (stereo not given), the “activity change, negative = inhibition” value is -6.38% [at 50.9 µM].
Take `COc1cccc(N2CCN(c3ncnc4c3[nH]c3ccc(F)cc34)CC2C)c1` (stereo not given): the Potency was 0.631 µM (active).
In the case of `Cc1cc(C)n(-c2nc(NC(C)C)nc(NC(C)C)n2)n1`, the “activity change, negative = inhibition” value is 29%.
On to `COc1cccc2sc(Nc3nc(-c4ccccn4)cs3)nc12`, for which the Potency was 3.16 µM (active).
`C/C(=N\Nc1ncc(Cl)cc1Cl)c1ccccn1`: the Potency is 2.51 µM (active).
As to `COc1ccc(C2c3c(nc(Cc4ccccc4)[nH]c3=O)Oc3ccc4ccccc4c32)cc1OC` (stereo not given), the “activity change, negative = inhibition” value is 12.3% [at 50.9 µM].
Take `Cc1c(C(O)(c2ccccc2)c2ccccc2)[n+]2ccccc2n1C`: the “activity change, negative = inhibition” value was -2.71% [at 50.9 µM].
Regarding `COc1cccc(C2c3c(ncn(Cc4cccs4)c3=N)Oc3ccc4ccccc4c32)c1` (stereo not given), the Potency was 3.48 µM (active).
On the same count and under the same terms, the figure for `COc1cccc(C2c3c(ncn(-c4ccccc4C(C)(C)C)c3=N)Oc3ccc4ccccc4c32)c1` (stereo not given) is 4.38 µM (active).
As to `Cn1nc(-c2ccc(Cl)cc2)nc2c(=O)n(C)c(=O)nc1-2`, the “activity change, negative = inhibition” value is 25.8%.
Take `C(=N\Nc1nc(-c2ccccn2)nc2ccccc12)/c1ccccc1`: the “activity change, negative = inhibition” value was 1.74%.
For `COc1cccc(C2c3c(ncn(-c4ccccc4C)c3=N)Oc3ccc4ccccc4c32)c1` (stereo not given), the Potency was 5.52 µM (active).
Consider `COc1ccc(C2c3c(ncn(CCCc4ccccc4)c3=N)Oc3ccc4ccccc4c32)cc1OC` (stereo not given), for which the “activity change, negative = inhibition” value was -76.1% [at 50.9 µM].
As to `CCCCCN1C=CC=C/C1=C\C=C(C#N)C#N`, the “activity change, negative = inhibition” value is -25.1%.
Take `CCOC(=O)c1cnc(-n2nc(C)cc2C)nc1NC1CCCC1`: the Potency was 2.82 µM (active).
Consider `Cc1c(P(=S)(c2ccccc2)c2ccccc2)c2ccccc2n1Cc1ccccc1`, for which the “activity change, negative = inhibition” value is 52.1% [at 50.9 µM].
As for `CCCCOc1ccc(OCCCN2CCOCC2)cc1`, the “activity change, negative = inhibition” value is 2.69%.
Regarding `Cc1c(P(=S)(c2ccccc2)c2ccccc2)c2ccccc2n1CCc1ccccc1`, the “activity change, negative = inhibition” value was -13.2% [at 50.9 µM].
Turning to `c1ccc(P(c2ccccc2)c2cnc3ccccn23)cc1`, the Potency is 11 µM (active).
For `CN(C)C(=O)Oc1cccc([N+](C)(C)C)c1`, the “activity change, negative = inhibition” value was 20.5%.
As for `COc1cccc(C2c3c(ncn(-c4ccccn4)c3=N)Oc3ccc4ccccc4c32)c1` (stereo not given), the Potency was 5.52 µM (active).
In the case of `Cc1cc2nc3ccc(=[N+](C)C)cc-3sc2cc1N`, the “activity change, negative = inhibition” value is -7.55%.
On to `COc1ccc(C2c3c(N)nc(CCc4ccccc4)nc3Oc3ccc4ccccc4c32)cc1OC` (stereo not given), for which the “activity change, negative = inhibition” value was -16.8% [at 50.9 µM].
Regarding `COc1cccc(C2c3c(ncn(-c4ccccc4Br)c3=N)Oc3ccc4ccccc4c32)c1` (stereo not given), the Potency is 5.52 µM (active).
With `CCC(C)n1c(=O)c(C(=O)Nc2ccccc2S(N)(=O)=O)c(O)c2ccccc21` (stereo not given), the “activity change, negative = inhibition” value is -2.76%.
On the same count and under the same terms, the figure for `Cc1ccc(NC(=S)NNC(C)(C)C)cc1` is 9.85%.
`COc1ccc(C2c3ccc(OCc4ccccc4)cc3Oc3ncn(CCN4CCOCC4)c(=N)c32)cc1OC` (stereo not given): the “activity change, negative = inhibition” value is -60.5% [at 50.9 µM].
As for `COc1ccc(C(=O)N(Cc2ccco2)Cc2cccs2)c(O)c1`, the “activity change, negative = inhibition” value was 34.4%.
Turning to `NC(=S)N/N=C/c1ncc(C(F)(F)F)cc1Cl`, the “activity change, negative = inhibition” value is -1.3%.
As to `COc1cccc(C2c3c(ncn(-c4ccccc4C#N)c3=N)Oc3ccc4ccccc4c32)c1` (stereo not given), the Potency is 4.38 µM (active).
Turning to `CC(=O)c1sc(-c2ccccc2)cc1NS(=O)(=O)c1ccccc1`, the “activity change, negative = inhibition” value is 19.9%.
For the compound `COc1cccc(C2c3c(ncn(-c4cccc(F)c4)c3=N)Oc3ccc4ccccc4c32)c1` (stereo not given), the Potency was 0.22 µM (active).
Consider `CN(C)C(=S)N=Nc1[nH]c2ccccc2c1O`, for which the “activity change, negative = inhibition” value is 15.4%.
Turning to `COc1cccc(C2c3c(ncn(-c4ccncc4)c3=N)Oc3ccc4ccccc4c32)c1` (stereo not given), the Potency is 4.38 µM (active).
